The values below come from the antibiotic and cytotoxicity screens of Wong et al. (2023).

Hit rate of the full screen: of about 39,000 compounds, about 3,300 (8.5%) were called active. The sample as a whole holds a higher share of actives than the screen did.

The test system of this assay is HepG2. Put plainly: cytotoxicity call (relative viability < 0.9). The settings on record: 10 µM.
`O=C(CCCCCNC(=O)OCCCCO[C@@H]1C[C@H](c2ccc(Br)cc2)C=C(C(=O)N2CCN(Cc3ccccc3)CC2)O1)NO`: the cytotoxicity call is “inactive”.

Turning to `O=C(NCCCN1CCOCC1)[C@H]1[C@H](CO)[C@H]2Cn3c(cccc3=O)[C@@H]1N2C(=O)C1CCCC1`, the cytotoxicity call was “inactive”.

With `CN(C)CCC=C1c2ccccc2CCc2ccccc21.Cl`, the cytotoxicity call was “active”.

For the compound `Cc1noc(C)c1NC(=O)N(C)C[C@@H]1OCCCC[C@@H](C)Oc2ccc(NC(=O)C3CCCCC3)cc2C(=O)N([C@H](C)CO)C[C@H]1C`, the cytotoxicity call was “inactive”.

`COc1ccc(CN(C)C[C@@H]2OCCCC[C@@H](C)Oc3ccc(NC(=O)Nc4cccc5ccccc45)cc3C(=O)N([C@H](C)CO)C[C@H]2C)cc1`: the cytotoxicity call is “active”.

For `C[C@@H]1CCCCO[C@@H](CN(C)Cc2ccccc2)[C@H](C)CN([C@@H](C)CO)C(=O)c2cc(NS(=O)(=O)c3ccc(F)cc3)ccc2O1`, the cytotoxicity call is “inactive”.

As for `C[C@@H]1CN([C@H](C)CO)C(=O)c2cc(NC(=O)Nc3ccc(C(F)(F)F)cc3)ccc2O[C@H]1CN(C)Cc1ccc(Cl)c(Cl)c1`, the cytotoxicity call was “active”.

Take `Cc1ccc(S(=O)(=O)N[C@@H]2CC[C@H](CC(=O)N3CCC(Cc4ccccc4)CC3)O[C@@H]2CO)cc1`: the cytotoxicity call is “inactive”.

Turning to `Cn1cnc(S(=O)(=O)N2C[C@@H](O)COC[C@H]3O[C@@H](CC(=O)NCc4cc(F)cc(F)c4)CC[C@@H]32)c1`, the cytotoxicity call was “inactive”.

Take `COc1ccc(S(=O)(=O)N(C)C[C@@H]2OCCCC[C@@H](C)Oc3ccc(NC(=O)NC4CCCCC4)cc3C(=O)N([C@H](C)CO)C[C@H]2C)cc1`: the cytotoxicity call was “active”.

For the compound `COc1cccc(NC(=O)N(C)C[C@@H]2Oc3cc(Br)ccc3S(=O)(=O)N([C@@H](C)CO)C[C@H]2C)c1`, the cytotoxicity call was “inactive”.

Take `CC(C)NC(=O)N(C)C[C@H]1Oc2ccc(NC(=O)CCN3CCOCC3)cc2C(=O)N([C@H](C)CO)C[C@H]1C`: the cytotoxicity call is “inactive”.

For the compound `Cc1noc(C)c1NC(=O)N(C)C[C@@H]1Oc2c(NC(=O)C3CCOCC3)cccc2C(=O)N([C@H](C)CO)C[C@H]1C`, the cytotoxicity call is “inactive”.

Take `c1ccc(-n2ncc3c2ncn2nnnc32)cc1`: the cytotoxicity call is “inactive”.

Turning to `C[C@@H]1CN([C@@H](C)CO)C(=O)Cc2cc(NC(=O)Cc3cn(C)c4ccccc34)ccc2O[C@H]1CN(C)Cc1ccc(-c2ccccc2)cc1`, the cytotoxicity call is “inactive”.

With `CC(C)(C)[S@](=O)N1Cc2cc(C(=O)N3CCc4ccccc4C3)nc(-c3cccc(-c4cncnc4)c3)c2[C@@H]1CCO`, the cytotoxicity call is “inactive”.

On to `Cc1ccc(S(=O)(=O)N(C)C[C@@H]2OCCCC[C@H](C)Oc3ccc(NC(=O)Nc4cccc5ccccc45)cc3C(=O)N([C@H](C)CO)C[C@@H]2C)cc1`, for which the cytotoxicity call was “inactive”.

As to `COc1ccc(S(=O)(=O)Nc2ccc3c(c2)C(=O)N([C@H](C)CO)C[C@@H](C)[C@H](CN(C)C(=O)NC(C)C)O3)cc1`, the cytotoxicity call was “inactive”.

Turning to `CN(C)CCCNC(=O)C[C@@H]1CC[C@@H]2[C@H](COC[C@H](O)CN2S(=O)(=O)c2ccccc2)O1`, the cytotoxicity call was “inactive”.

As to `OCCn1cncn1`, the cytotoxicity call is “inactive”.

With `Cl.OC(c1cc(C(F)(F)F)nc2c(C(F)(F)F)cccc12)C1CCCCN1` (configuration not stated), the cytotoxicity call was “active”.

As to `C[C@H]1CC/C=C\[C@H]2O[C@@]34C=CCN(CCN5CCOCC5)C(=O)[C@H]3N(CCCO)C(=O)[C@@H]4[C@@H]2C(=O)O1`, the cytotoxicity call is “inactive”.

For the compound `CC[C@@H](C)C(=O)O[C@H]1[C@@H]2CC3=C4CC(=O)O[C@@H](c5ccoc5)[C@]4(C)CC[C@@H]3[C@@](C)(C2=O)[C@@H](CC(=O)OC)C1(C)C`, the cytotoxicity call was “inactive”.

For `C[C@@H]1CN([C@@H](C)CO)C(=O)c2cc(NC(=O)Nc3ccccc3)ccc2O[C@@H](C)CCCCO[C@@H]1CN(C)S(=O)(=O)c1cccs1`, the cytotoxicity call is “inactive”.

`C[C@H]1CN([C@@H](C)CO)C(=O)c2cccc(NS(=O)(=O)c3cn(C)cn3)c2O[C@@H]1CN(C)Cc1ccc(C(=O)O)cc1`: the cytotoxicity call was “inactive”.

With `C[C@H](CO)N1C[C@H](C)[C@@H](CN(C)C)Oc2ccc(NC(=O)Cc3cn(C)c4ccccc34)cc2CC1=O`, the cytotoxicity call was “inactive”.

Regarding `C[C@H](CO)N1C[C@H](C)[C@@H](CN(C)Cc2ccc3c(c2)OCO3)OCCCC[C@H](C)Oc2ccc(NC(=O)Nc3ccccc3)cc2C1=O`, the cytotoxicity call was “inactive”.

Turning to `Cc1noc(C)c1S(=O)(=O)N(C)C[C@H]1Oc2ccc(NC(=O)c3ccncc3)cc2C(=O)N([C@H](C)CO)C[C@@H]1C`, the cytotoxicity call is “inactive”.

For the compound `COc1ccc(NC(=O)Nc2cccc3c2O[C@@H](CN(C)Cc2ccc(Cl)c(Cl)c2)[C@H](C)CN([C@@H](C)CO)C3=O)cc1`, the cytotoxicity call was “inactive”.

For `C[C@H](CO)N1C[C@H](C)[C@@H](CN(C)C(=O)C2CCCCC2)OCCCC[C@H](C)Oc2ccc(NC(=O)Nc3ccc(C(F)(F)F)cc3)cc2C1=O`, the cytotoxicity call was “inactive”.

Regarding `CCS(=O)(=O)N1CC[C@]2(CC1)CN([C@@H](CO)c1c2c2ccc(cc2n1C)OC)C(=O)Nc1c(noc1C)C`, the cytotoxicity call was “inactive”.

In the case of `C[C@H](CO)N1C[C@H](C)[C@@H](CN(C)C(=O)Nc2ccc3c(c2)OCO3)Oc2ccc(NS(C)(=O)=O)cc2C1=O`, the cytotoxicity call was “inactive”.

As for `COc1ccc(NC(=O)Nc2ccc3c(c2)C(=O)N([C@H](C)CO)C[C@H](C)[C@H](CN(C)C(=O)Cc2ccccc2)OCCCC[C@@H](C)O3)cc1`, the cytotoxicity call was “inactive”.

For `Cc1noc(C)c1NC(=O)N(C)C[C@@H]1Oc2ccc(NC(=O)NC(C)C)cc2CC(=O)N([C@@H](C)CO)C[C@@H]1C`, the cytotoxicity call was “inactive”.

On to `C[C@@H]1CCCCO[C@@H](CN(C)Cc2ccncc2)[C@H](C)CN([C@H](C)CO)C(=O)c2cc(NC(=O)C3CCCCC3)ccc2O1`, for which the cytotoxicity call is “inactive”.

As for `C[C@@H]1CN([C@H](C)CO)C(=O)c2cc(NC(=O)NC3CCCCC3)ccc2O[C@@H](C)CCCCO[C@H]1CN(C)S(=O)(=O)c1ccc(F)cc1`, the cytotoxicity call is “inactive”.

In the case of `COC(=O)C1C(O)CCC2CN3CCc4c([nH]c5ccccc45)C3CC21.Cl` (configuration not stated), the cytotoxicity call is “inactive”.

As for `C[C@H](CO)N1C[C@H](C)[C@@H](CN(C)CC2CC2)OCCCC[C@H](C)Oc2ccc(NC(=O)Nc3ccc4c(c3)OCO4)cc2C1=O`, the cytotoxicity call is “inactive”.

As to `CC1=C(C)C(=O)C(CCCCCCCCCC[P+](c2ccccc2)(c2ccccc2)c2ccccc2)=CC1=O`, the cytotoxicity call was “active”.

For the compound `Cc1noc(C)c1S(=O)(=O)Nc1ccc2c(c1)C(=O)N([C@H](C)CO)C[C@H](C)[C@@H](CN(C)S(=O)(=O)c1cccs1)O2`, the cytotoxicity call is “inactive”.

`C[C@H]1CCCCO[C@H](CN(C)C(=O)Nc2ccc(F)cc2)[C@@H](C)CN([C@@H](C)CO)C(=O)c2cc(NS(=O)(=O)c3ccccc3)ccc2O1`: the cytotoxicity call is “inactive”.

With `C[C@H](CO)N1C[C@H](C)[C@@H](CN(C)S(=O)(=O)c2ccc(Cl)cc2)OCCCC[C@H](C)Oc2ccc(NC(=O)NC3CCCCC3)cc2C1=O`, the cytotoxicity call was “active”.

As to `COc1ccc(NC(=O)N(C)C[C@H]2Oc3ccc(NC(=O)Nc4cccc5ccccc45)cc3C(=O)N([C@@H](C)CO)C[C@@H]2C)cc1`, the cytotoxicity call is “inactive”.

On to `C[C@H]1CN([C@@H](C)CO)C(=O)c2cccc(NC(=O)Nc3ccc(C(F)(F)F)cc3)c2O[C@@H]1CN(C)CC1CCCCC1`, for which the cytotoxicity call is “active”.

`C[C@@H]1CCCCO[C@@H](CN(C)Cc2ccc(C(F)(F)F)cc2)[C@H](C)CN([C@H](C)CO)C(=O)c2cc(NC(=O)c3ccccc3)ccc2O1`: the cytotoxicity call was “inactive”.

`C[C@@H]1CCCCO[C@H](CN(C)Cc2ccc(Cl)c(Cl)c2)[C@@H](C)CN([C@H](C)CO)C(=O)c2cc(NS(=O)(=O)c3cccs3)ccc2O1`: the cytotoxicity call is “active”.

Take `COc1ccc(S(=O)(=O)N[C@H]2CC[C@@H](CCNC(=O)CN3CCOCC3)O[C@@H]2CO)cc1`: the cytotoxicity call was “inactive”.

Regarding `C[C@@H]1CN([C@H](C)CO)C(=O)CCCn2nncc2CO[C@H]1CN(C)S(=O)(=O)c1cn(C)cn1`, the cytotoxicity call was “inactive”.

Take `C[C@@H]1CN([C@@H](C)CO)C(=O)c2cc(NS(=O)(=O)c3ccccc3)ccc2O[C@@H](C)CCCCO[C@@H]1CN(C)C(=O)Nc1cccc2ccccc12`: the cytotoxicity call was “inactive”.

As for `CCCN(CCC)S(=O)(=O)c1ccc(C(=O)N(c2cccc(SC)c2)[C@H]2OC(=O)c3ccccc32)cc1`, the cytotoxicity call is “inactive”.

In the case of `Cc1noc(C)c1NC(=O)N(C)C[C@H]1OCCCC[C@@H](C)Oc2ccc(NS(=O)(=O)c3cccs3)cc2C(=O)N([C@@H](C)CO)C[C@@H]1C`, the cytotoxicity call is “inactive”.

`COc1ccc([Si](C)(C)[C@H]2[C@H](CCn3cc([C@H](O)c4ccccc4)nn3)O[C@@]3(C(=O)N(Cc4cccc(N5C(=O)c6cccc7cccc5c67)c4)c4ccccc43)[C@@H]2C)cc1`: the cytotoxicity call was “inactive”.

On to `C[C@H](CO)N1C[C@H](C)[C@@H](CN(C)Cc2ccc(-c3ccccc3)cc2)Oc2ccc(NC(=O)Nc3ccccc3)cc2C1=O`, for which the cytotoxicity call was “active”.

On to `C[C@@H]1CCCCO[C@H](CN(C)Cc2ccc(C(F)(F)F)cc2)[C@@H](C)CN([C@H](C)CO)C(=O)c2cc(NC(=O)Nc3ccc4c(c3)OCO4)ccc2O1`, for which the cytotoxicity call is “active”.

As to `C[C@H](CO)N1C[C@H](C)[C@@H](CN(C)Cc2ccc(Oc3ccccc3)cc2)Oc2c(NC(=O)C3CC3)cccc2C1=O`, the cytotoxicity call is “inactive”.

As to `CO[C@@H]1CN(C)C(=O)c2cc(NC(=O)C3CC3)ccc2OC[C@@H](C)N(C(=O)Cc2ccccn2)C[C@H]1C`, the cytotoxicity call was “inactive”.

As for `C[C@H](CO)N1C[C@H](C)[C@H](CN(C)Cc2ccc(C(=O)Nc3ccccc3N)cc2)Oc2ccc(NC(=O)Nc3ccc(F)cc3)cc2CC1=O`, the cytotoxicity call was “inactive”.

Consider `Cc1ccc(S(=O)(=O)N[C@@H](Cc2ccccc2)C(=O)NCCn2cc(CCC(=O)NO)nn2)cc1`, for which the cytotoxicity call is “active”.

With `FC(F)Oc1cccc2cccnc12`, the cytotoxicity call was “inactive”.

`Cc1noc(C)c1NC(=O)Nc1cccc2c1O[C@H](CN(C)C(=O)Nc1cccc3ccccc13)[C@H](C)CN([C@H](C)CO)C2=O`: the cytotoxicity call is “inactive”.
